From PubChem BioAssay
The source made the active and inactive calls.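 The calls were made as follows, unless noted: active = inhibition at or above 50% at 10 µM; inactive = inhibition below 50%.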

How the values were obtained:
[1] = inhibitors of TNFa-induced NFkB p65 translocation, primary screen, imaging, HUVEC, MLSMR starter and 10KST1 sets (AID 438;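 active = inhibition above 20% together with a positive visual image hit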;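 also: compound added about 3h40 before a 20 min TNFalpha stimulation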;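 as to inhibition: signal is the nuclear over cytoplasmic p65 intensity ratio per well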); conditions: HUVEC TNFa-induced p65 nuclear translocation; cell count: measured here: nuclei count (cytotoxicity indicator), at 2.08 µM; inhibition: at 2 µM, stronger effect = higher value, 0% TNFa-plus-vehicle, 100% no-TNFa wells
[2] = inhibitors of mutant huntingtin aggregation, primary screen, imaging, exon1htt(103Q)mCFP cells, high-content imaging (AID 483;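 active = visual image review flags a hit and inhibition of aggregation exceeds 20%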;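 also: compound exposure lasted 3 days before fixation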;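 as to nuclei count: percent of the per-plate median nuclei count of sample wells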); conditions: exon1htt(103Q)mCFP cell line, aggregate imaging, at 2 µM; inhibition of aggregation: stronger effect = higher value; nuclei count: measured here: cell count, toxicity
[3] = inhibitors of E-selectin induction by TNFa, primary screen, imaging, HUVEC, immunofluorescence, MLSMR starter and 10KST1 sets (AID 487;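 active = visually confirmed hit in the image check and inhibition above 20%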;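 as to inhibition: signal is fraction of cell area covered by stained E-selectin grains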;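 as to nuclei count: 100% = median nuclei count of all wells on the same plate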); conditions: HUVEC TNFalpha-induced E-selectin immunofluorescence imaging, at 2 µM; inhibition: stronger effect = higher value; nuclei count: measured here: cell number, toxicity
[4] = molecular target: Voltage-gated potassium channel subunit beta-2 (Rattus norvegicus) (UniProt P62483); assay: KvBeta enzyme negative modulators, primary screen, biochemical, NADPH fluorescence (AID 622;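 active = fluorescence slope higher than the sample average by over 3 SD, cut at about -0.22 in these data, passing the limit was not always enough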;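 also: slope of raw intensity against log time taken from 70 to 1610 s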); conditions: recombinant KvBeta, 4-cyanobenzaldehyde reduction, at 10 µM, stronger effect = higher value
Voltage-gated potassium channel subunit beta-2 (Rattus norvegicus), sequence (P62483 whole entry, looked up): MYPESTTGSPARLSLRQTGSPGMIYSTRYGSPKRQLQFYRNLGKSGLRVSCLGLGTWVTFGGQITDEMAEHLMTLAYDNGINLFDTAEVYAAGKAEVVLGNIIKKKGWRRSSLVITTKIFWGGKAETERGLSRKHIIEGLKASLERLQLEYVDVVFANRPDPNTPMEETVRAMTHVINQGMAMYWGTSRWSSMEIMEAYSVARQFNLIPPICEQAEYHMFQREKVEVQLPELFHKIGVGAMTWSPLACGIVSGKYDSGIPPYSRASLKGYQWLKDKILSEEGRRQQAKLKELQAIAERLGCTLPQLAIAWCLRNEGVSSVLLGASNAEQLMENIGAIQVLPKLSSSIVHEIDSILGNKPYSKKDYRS

[5] = molecular target: Voltage-gated potassium channel subunit beta-2 (Rattus norvegicus) (UniProt P62483); assay: KvBeta positive modulators, primary screen, biochemical, NADPH fluorescence (AID 623;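 active = NADPH fluorescence slope more negative than the mean of all samples by about 3 SD, 99.7% confidence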;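 also: fluorescence intensity change per second fitted from 20 to 320 s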); conditions: Recombinant KvBeta, NADPH fluorescence decrease slope, 10 min; at 10 µM; stronger effect = lower value
[6] = molecular target: Alpha-2C adrenergic receptor (Homo sapiens) (UniProt P18825); assay: modulators of alpha2C/GIRK thallium flux, primary screen, cell-based, HEK293 alpha2C/GIRK1/2 (AID 624;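 active = fluorescence slope after compound addition differing from the mean of all screened samples at 99.7% confidence, in either direction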;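 also: slope of fluorescence ratio to pre-addition baseline per second over 15 to 24 s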); conditions: thallium flux BTC fluorescence, at 10 µM, actives lie on both sides
Alpha-2C adrenergic receptor (Homo sapiens), sequence (P18825 whole entry, looked up): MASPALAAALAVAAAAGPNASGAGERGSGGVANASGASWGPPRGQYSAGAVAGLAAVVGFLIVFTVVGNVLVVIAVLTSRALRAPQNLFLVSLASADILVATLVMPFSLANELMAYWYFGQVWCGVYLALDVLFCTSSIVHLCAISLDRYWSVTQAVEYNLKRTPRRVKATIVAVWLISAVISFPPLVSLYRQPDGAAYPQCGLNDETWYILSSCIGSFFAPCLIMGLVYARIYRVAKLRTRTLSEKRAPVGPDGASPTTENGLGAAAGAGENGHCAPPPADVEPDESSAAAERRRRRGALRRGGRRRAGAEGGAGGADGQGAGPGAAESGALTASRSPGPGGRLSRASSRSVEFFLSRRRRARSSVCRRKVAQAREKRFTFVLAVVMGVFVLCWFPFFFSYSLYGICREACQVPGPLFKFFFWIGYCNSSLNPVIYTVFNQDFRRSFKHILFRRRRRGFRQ

[7] = inhibitors of Sendai virus-induced IRF3 signaling, primary screen, TLR/RLR signaling modifier project, cell-based, Sendai virus stimulus, luciferase, 10K MLSCN set (AID 602276); conditions: HEK293 RL24 IRF3 luciferase reporter, at 10 µM, stronger effect = higher value;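 also: firefly luciferase from ISG56 promoter only with Renilla not read in this screen; 0% = Sendai virus plus DMSO and 100% = medium plus DMSO without virus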
[8] = inhibitors of poly I:C-induced TLR3 signaling, primary screen, cell-based, poly I:C stimulus, luciferase, 10K MLSCN set (AID 602277;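 active = inhibition of the reporter signal at or above 50%; inactive = inhibition below 50%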); conditions: HEK293-TLR3 RL24 IRF3 luciferase reporter, at 10 µM, stronger effect = higher value

SMILES | cell count [1] | inhibition [1] | inhibition of aggregation [2] | nuclei count [2] [%] | inhibition [3] | nuclei count [3] [%] | fluorescence slope [4] | NADPH fluorescence slope [5] | slope [6] | inhibition [7] | inhibition [8]
Cn1c(=O)c2c(nc(CN3CCOCC3)n2CC(O)CO)n(C)c1=O (stereo unspecified) | 474 | 44.4% (active) | 19.2% (inactive) | 103 | 10.6% (inactive) | 110 | -0.427 (inactive) | -2.2e-05 (inactive) | 0.00587 (inactive) | 14.2% (inactive) | 23.9% (inactive)
CC(=O)Nc1ccc(S(=O)(=O)NCc2cn3c(C)csc3n2)cc1 | 531 | -7.6% (inactive) | -8.4% (inactive) | 104 | -29.8% (inactive) | 84.3 | -0.588 (inactive) | -3.6e-05 (inactive) | 0.00529 (inactive) | 1.88% (inactive) | 8.5% (inactive)
CCOc1ccc(OCC)c(NC(=O)CCCN2C(=O)c3cccnc3C2=O)c1 | 408 | 5.3% (inactive) | 15.7% (inactive) | 93.7 | 42.2% (inactive) | 102 | -0.583 (inactive) | -3.8e-05 (inactive) | 0.00505 (inactive) | -17.2% (inactive) | -8.59% (inactive)
CCOC(=O)N1CCN(C(=O)Cn2ncn3nc(-c4cccs4)cc3c2=O)CC1 | 313 | -0.8% (inactive) | 14.8% (inactive) | 79.5 | 9.5% (inactive) | 88.5 | -0.404 (inactive) | 2e-05 (inactive) | 0.00387 (inactive) | -1.73% (inactive) | -47.5% (inactive)
CCOC(=O)N1CCN(CCC(=O)c2ccc(Cl)cc2)CC1 | 533 | -10.6% (inactive) | -1.1% (inactive) | 116 | -30.8% (inactive) | 69.7 | -0.611 (inactive) | -3.9e-05 (inactive) | 0.00547 (inactive) | 2.5% (inactive) | 2.89% (inactive)
CCc1cc(=O)oc2cc(OC(C)=O)cc(OC(C)=O)c12 | 602 | -6% (inactive) | 12.3% (inactive) | 104 | 19.2% (inactive) | 97.5 | -0.0715 (active) | 2.1e-05 (inactive) | 0.00397 (inactive) | 11.6% (inactive) | 14% (inactive)
COc1ccccc1CNC(=O)Nc1cccs1 | 546 | -6.3% (inactive) | 9.4% (inactive) | 118 | -30.8% (inactive) | 123 | -0.45 (inactive) | 8.3e-06 (inactive) | 0.0111 (inactive) | -0.521% (inactive) | -0.402% (inactive)
CCOC(=O)c1ccc(N2C(=O)CC(N(C)CCc3ccc(OC)c(OC)c3)C2=O)cc1 (stereo unspecified) | 451 | -7.1% (inactive) | 2.9% (inactive) | 94.2 | -20.7% (inactive) | 117 | -0.431 (inactive) | 3.6e-05 (inactive) | 0.00246 (inactive) | -7.6% (inactive) | 25.6% (inactive)
Cc1nc2ccccc2c2oc(C(=O)N3CCC(N4CCCCC4)CC3)cc12 | 591 | -4.4% (inactive) | -14.4% (inactive) | 100 | -12.1% (inactive) | 119 | -0.602 (inactive) | -3.1e-05 (inactive) | 0.00619 (inactive) | -0.549% (inactive) | 24% (inactive)
Cn1cc(Br)c(C(=O)NC2CCCCC2)n1 | 483 | -5.1% (inactive) | -0.3% (inactive) | 105 | -145% (inactive) | 238 | -0.408 (inactive) | 1.7e-05 (inactive) | 0.00924 (inactive) | 7.35% (inactive) | 5.88% (inactive)
c1ccc(OCCCn2nnc(-c3cccnc3)n2)cc1 | 340 | 0.3% (inactive) | 12.8% (inactive) | 95.2 | -79.2% (inactive) | 121 | -0.343 (inactive) | 4.3e-06 (inactive) | 0.0037 (inactive) | 2.51% (inactive) | -2.63% (inactive)
Cc1nc(N2CCc3ccccc32)[nH]c(=O)c1CCC(C)C | 345 | -1.1% (inactive) | -19.6% (inactive) | 112 | -114% (inactive) | 135 | -0.439 (inactive) | -4.2e-05 (inactive) | 0.00282 (inactive) | 0.138% (inactive) | 3.18% (inactive)
O=c1c2ccccc2nnn1CSc1nnc2sc3ccccc3n12 | 558 | -14.2% (inactive) | -28.8% (inactive) | 109 | -56% (inactive) | 111 | -0.521 (inactive) | -4.5e-05 (inactive) | 0.00436 (inactive) | 49% (inactive) | 42.1% (inactive)
COc1ccc(C(=O)CSc2nnc(C3CCCCC3)n2N)c(OC)c1 | 419 | -11.9% (inactive) | 24.4% (inactive) | 97.2 | 99.1% (active) | 89.1 | -0.612 (inactive) | -2e-05 (inactive) | 0.00551 (inactive) | 10.3% (inactive) | 11.5% (inactive)
CCOC(=O)C1(c2ccccc2)NC(c2ccc(N(C)C)cc2)C2C(=O)N(C)C(=O)C21 (stereo unspecified) | 450 | -4% (inactive) | 3.8% (inactive) | 116 | -87.1% (inactive) | 93.2 | -0.31 (inactive) | -6.3e-05 (inactive) | 0.00476 (inactive) | 14.4% (inactive) | 22.7% (inactive)
CS(=O)(=O)N(Cc1ccccc1)c1ccc(C(=O)N2CCOCC2)cc1 | 297 | 11.6% (inactive) | 23% (inactive) | 91.2 | 41.9% (inactive) | 96.9 | -0.516 (inactive) | -1.2e-05 (inactive) | 0.00702 (inactive) | -11.4% (inactive) | 0.146% (inactive)
COc1ccc(Cc2nnc(NC(=O)Cc3cccs3)s2)cc1 | 674 | -27.6% (inactive) | 8.6% (inactive) | 105 | 14.9% (inactive) | 101 | -0.568 (inactive) | 2.7e-05 (inactive) | 0.0056 (inactive) | -11% (inactive) | 100% (active)
CCc1nc2sc3ccccc3c(=O)c2c(=O)n1Cc1ccco1 | 577 | 14.3% (inactive) | -3.1% (inactive) | 87.2 | 4.8% (inactive) | 112 | -0.568 (inactive) | -3.8e-05 (inactive) | 0.00576 (inactive) | -14.6% (inactive) | -14.8% (inactive)
C=CCn1c(=O)c2ccccc2n2c(SCC(=O)Nc3cc(C)on3)nnc12 | 469 | -22.4% (inactive) | -23.3% (inactive) | 113 | -50.6% (inactive) | 153 | -0.605 (inactive) | -4.3e-05 (inactive) | 0.00622 (inactive) | 3.33% (inactive) | 5.94% (inactive)
N#CC1=C(SCC(=O)NC23CC4CC(CC(C4)C2)C3)NC(=O)C(C#N)C12CCCCC2 (stereo unspecified) | 755 | -9.3% (inactive) | 16.9% (inactive) | 100 | -142% (inactive) | 123 | -0.519 (inactive) | -6.2e-05 (inactive) | 0.00603 (inactive) | 16.3% (inactive) | -22.7% (inactive)
Cc1coc2cc3oc(=O)c4c(c3cc12)CCC4 | 714 | 6.7% (inactive) | -13.1% (inactive) | 59.7 | -48.2% (inactive) | 135 | -0.566 (inactive) | -1.8e-05 (inactive) | 0.00717 (inactive) | -1.57% (inactive) | -5.8% (inactive)
Cc1cc(C)c2c(n1)nn1c(C3CC3)cc(C(F)(F)F)nc21 | 631 | -2% (inactive) | 1.3% (inactive) | 92.2 | -11.4% (inactive) | 123 | -0.315 (inactive) | 2.7e-06 (inactive) | 0.00594 (inactive) | 8.22% (inactive) | 17.3% (inactive)
COc1cccc(OC)c1OCCNCCO | 632 | -3.4% (inactive) | 7.9% (inactive) | 118 | 8.1% (inactive) | 90.6 | -0.436 (inactive) | 3.2e-05 (inactive) | 0.00544 (inactive) | 13.1% (inactive) | 20.6% (inactive)
CCS(=O)(=O)N1CCC(C(=O)NCCc2ccc(C)cc2)CC1 | 646 | -10.6% (inactive) | 2.7% (inactive) | 81.2 | -178% (inactive) | 136 | -0.596 (inactive) | 1.4e-05 (inactive) | 0.00666 (inactive) | -2.06% (inactive) | 10.2% (inactive)
Cc1nc2sc(C(c3cccs3)N3CC(C)CC(C)C3)c(O)n2n1 (stereo unspecified) | 614 | 3.9% (inactive) | 27.2% (inactive) | 118 | -12.3% (inactive) | 109 | -0.545 (inactive) | 4.4e-06 (inactive) | 0.00614 (inactive) | 11.2% (inactive) | 21.5% (inactive)
O=C(COc1ccccc1)Nc1nc2ccccc2[nH]1 | 626 | -2.6% (inactive) | 2.7% (inactive) | 114 | 0.2% (inactive) | 119 | -0.45 (inactive) | -6.8e-05 (inactive) | 0.00605 (inactive) | -49.9% (inactive) | -93.8% (inactive)
